DT40 TDP1 no CPT – qHTS for Inhibitors of human tyrosyl-DNA phosphodiesterase 1 (TDP1): qHTS in cells in absence of CPT. DT40 Tdp1-/- hTDP1 cells, no CPT, ATP luminescence, 48 h. Potency, µM (series often up to 46.2 µM), without a hit: at the top dose activity change, negative = growth inhibition, usual class: inhibitors. 15% of 420,000 active; also: potency is read from the fitted curve at half-maximal effect; nearly all actives have a fitted effect of over 55% in size
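Chicken DT40 Tdp1-/- cells stably complemented with human TDP1 were seeded at 400 cells/well with DMSO in place of 20 nM camptothecin. After compound pinning, cells grew at least 48 hr at 37 °C; viability read by CellTiter-Glo luminescence.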
IL-1B inflam inh – blocks inflammasome-driven IL-1 beta release. THP-1 LPS/ATP IL-1B secretion, AlphaLISA, 16 h; stronger effect = lower value. AID 743279. activity change, % at 57.5 µM. 4.7% of 360,000 active; in the data active = activity change below about -50%; inconclusive = mostly about -30% to -49%
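THP-1 cells pretreated 1 hr with compounds (up to 57.5 uM final), then stimulated with LPS (250 ng/mL final) plus ATP (1.25 mM final); secreted IL-1B measured by AlphaLISA after 16 hr, decreased signal indicating inhibition.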
DT40 TDP1 CPT – DT40-hTDP1 cell growth loss with CPT. 12% of 420,000 active. chicken DT40 Tdp1-/-;hTDP1 cells + 20 nM CPT, ATP luminescence, 48 h. Potency, µM (doses to about 46.2 µM), inactives show at the top dose activity change, negative = growth inhibition, usual class: inhibitors. AID 686979; also: potency is read from the fitted curve at half-maximal effect; nearly all actives have a fitted effect of over 55% in size
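Chicken DT40 Tdp1-/- cells complemented with human TDP1, 400 cells/well, exposed to compounds plus 20 nM camptothecin for at least 48 h at 37 C; viability read as ATP content by CellTiter-Glo luminescence.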
HT1080 IDH1KD tx – HT-1080 IDH1 knockdown cell toxicity (counter line); HT-1080 IDH1 knockdown viability, ATP luminescence, 48 h; Potency, µM (top dose mostly 46.1 µM), for inactives: top-dose activity, negative = toxicity, usual class: cytotoxic; 2% of 360,000 active; AID 686971;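 also: potency is read from the fitted curve at half-maximal effect; 0% = DMSO wells and -100% = cell-free medium wells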
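IDH1KD HT-1080 cells, 750/well, RPMI + 5% FBS; compound pinned after 2 h settling; 48 h, 37 °C; CellTiter-Glo luminescence; % activity normalised to DMSO and no-cell wells; curves fitted, classed by r2 and efficacy.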
HT1080-NT tox – kills 2HG-producing HT-1080-NT fibrosarcoma cells; HT-1080-NT fibrosarcoma viability, CellTiter-Glo ATP luminescence, 48 h; Potency, µM (top dose mostly 46.1 µM), without a hit: at the top dose activity, negative = less viability, actives largely listed as cytotoxic; 1.6% of 360,000 active; AID 686970;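 also: NT is the 2HG producing partner of a matched IDH1 knockdown line; potency is read from the fitted curve at half-maximal effect; 0% = DMSO-treated cells and -100% = media-only wells without cells; nearly all actives have a fitted effect of over 55% in size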
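HT-1080-NT; 750 cells/well; 5% FBS RPMI; 48 h compound, 37 degrees C; CellTiter-Glo luminescence; curve fitting and curve-class assignment.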
Active calls of the source: *; u = inconclusive; x = not tested or not shown; ! = not confirmed by another sample; [ ] = dose if it differs, or a comment. This is a sample that favours compounds with a hit; in the whole collection about 19% have one here. Unless noted, calls follow the shape of the dose curve; as a rule, active = well fitted curve in the direction sought with a large enough effect; inconclusive = small, poorly fitted or top-dose-only effect, or another doubt; inactive = no such curve, though single readings can be large; an effect the other way counts as inactive or inconclusive. Unless noted, % is scaled to controls: 0 for no effect and ±100 for the full control effect.

SMILES | DT40 TDP1 no CPT | IL-1B inflam inh | DT40 TDP1 CPT | HT1080 IDH1KD tx | HT1080-NT tox
Cc1ccc(Cl)cc1N1CCN(C(=O)c2ccc(CN3CCOCC3)cc2)CC1 | u | u | u | -4.7% | 9.7%
c1ccc(C2OCCN2c2ccccc2)cc1 (centres undefined) | -1.8% | 12.4 | 4.2% | 0.5% | -1.5%
COC(=O)CN1C(=O)CSc2ccc(S(=O)(=O)N3CCOCC3)cc21 | -4.9% | x | 24.2% | x | x
COc1cc2c(cc1OC)CN(C(=O)c1ccc([N+](=O)[O-])o1)CC2 | u | u | u | u | 13µM*
CCCCN1C(=O)C(CC(=O)NC(c2ccccc2)c2ccccc2)CC(C(=O)N(CC)CC)=C1C (centres undefined) | 20.6µM* | u | 18.4µM* | -9.2% | -10.6%
O=C(N[C@H]1CCC(=O)N([C@H](CSc2ccccc2)Cc2ccccc2)CC1)OCc1ccccc1 | 20µM* | -22.2 | u | -11.5% | -9.2%
O=C(CSc1nnc(CCc2ccccc2)n1-c1ccc(Cl)cc1)NCc1ccccc1 | 16.4µM* | -6.6 | 16.4µM* | -4.1% | -1.3%
CCC(=O)c1ccc(N2CCCCCC2)c(F)c1 | u | -0.8 | -26.0% | 19.8% | 27.8%
COC1=C2C[C@H](C)C[C@H](OC)[C@@H](O)[C@@H](C)C=C(C)[C@H](OC(N)=O)[C@@H](OC)C=CC=C(C)C(=O)NC(=CC1=O)C2=O | 0.0251µM* | x | 0.0794µM* | x | x
COc1cccc(N/C(SCc2cccc([N+](=O)[O-])c2)=C(/C#N)C(=O)NCc2cccs2)c1 | 16.4µM* | -55.3* | u | 0.2% | -3.2%
CC1CC(=S)Nc2ccccc2N1C(=O)Nc1ccccc1 (centres undefined) | -9.5% | 10.7 | 4.3% | 20.1% | 17.7%
COc1ncc2nc(-c3ccccc3)c(=O)n(CCc3ccccc3)c2n1 | 3.5% | x | 0.9% | x | x
Cc1cccc(NC(=O)C(=O)NCC(c2cccnc2)N2CCc3ccccc3C2)c1C (centres undefined) | 16.4µM* | x | 16.4µM* | x | x
N#C/C(=C(\O)Cc1ccccc1)c1nc2ccccc2[nH]1 | u | 0.0 | u | -0.2%[9.24 µM] | -1.8%
Cc1ccc(S(=O)(=O)c2nnn(CC(=O)Nc3ccccc3C)c2N)cc1C | 14.6µM* | x | u | x | x
O=C(O)CCN1C(=O)/C(=C2\C(=O)N(Cc3ccc(F)cc3)c3ccccc32)SC1=S | 14.6µM* | 8.8 | 16.4µM* | 10.5% | 10.9%
Cc1ccc(-n2nc(C)c3c(C)cc(=O)n(CC(=O)N4CCCc5ccccc54)c32)cc1 | 2.6% | x | -7.0% | x | x
COc1ccc(CN2CC[C@H]3C=CC[C@@H](C(=O)Nc4ccccc4)[C@H]3C2=O)cc1OC | 10µM*! | x | u | x | x
CC(=O)Nc1ccc(C=C(C(C)=O)C(C)=O)cc1 | u | u | -24.3% | -15.5% | -12.0%
COc1cccc(OC)c1OC(=O)/C=C/c1ccc(C)o1 | -15.0% | 10.1 | 17.7% | 11.0% | 13.9%
COc1ccc(C(=O)Nc2ncc(C)s2)cc1S(=O)(=O)N1CCOCC1 | 13.2% | 70.5 | 0.2% | -11.3% | 10.8%
Cc1ccn2c(NC3CCCC3)c(-c3ccsc3)nc2c1 | -25.2% | 27.0 | u | -8.4% | 0.9%
COC(=O)CSc1nc(NC#N)nc(NC(C)C)n1 | -3.7% | 37.2 | 3.9% | 9.8% | 8.0%
CCN(CCCNC(=O)C1CCC(=O)N1Cc1ccccc1Cl)c1cccc(C)c1 (centres undefined) | 23.1µM* | 0.1 | 16.4µM* | -3.3% | -4.0%
CCC(Sc1nc2c(sc3ccccc32)c(=O)n1CCc1ccccc1)C(=O)N(CC)CC (centres undefined) | u | x | -25.6% | x | x
SMILES | DT40 TDP1 no CPT | IL-1B inflam inh | DT40 TDP1 CPT | HT1080 IDH1KD tx | HT1080-NT tox
O=C(COc1ccc(S(=O)(=O)NC2CCCCC2)cc1Cl)N1CCN(c2ccccc2)CC1 | u | u | u | u | -12.9%
COc1ccc(/C(C)=N/N=C(N)N)c(O)c1 | -21.4% | 0.5 | -16.1% | -0.6% | 19.6%
O=c1cc(-c2ccccc2)[nH]c2ccc(F)cc12 | 0.517µM* | 79.2 | 0.92µM* | 2.31µM* | u
CC(C)c1ccc(C(C)NCCS(=O)(=O)c2ccc(Cl)cc2)cc1 (centres undefined) | 11.6µM* | -77.2* | 20.6µM* | -28.9% | -17.2%
CC(=O)N1CCCc2cc(S(=O)(=O)N3CCCC3)ccc21 | 5.7% | 25.7 | 3.3% | 11.2% | -1.3%
C=CCN(CC=C)S(=O)(=O)c1ccc(NC(=S)NC(=O)Cc2ccc(OC)cc2)cc1 | 20.6µM* | 7.7 | u | u | -9.6%
COC(=O)c1c(NC(=O)C2CCCCC2)sc2c1CCN(C(C)C)C2 | u | -29.7 | u | -3.3% | -0.2%
Cc1ccc(-c2cc(=O)c3cc(F)ccc3[nH]2)cc1 | u | 30.9 | 23.1µM* | -15.9% | -25.0%
OC(c1ccccc1)(c1nc(-c2ccc(F)c(Cl)c2)cs1)C(F)(F)F (centres undefined) | 16.4µM* | 6.8 | u | 18.4µM* | u
CC(Sc1ccccc1)C(=O)NN=C1CCCCCC1 (centres undefined) | -5.7% | 14.9 | -9.3% | 11.8% | 1.2%
COC(=O)N1CCC2(CCCN(C(=O)Nc3cccc(F)c3)C2)CC1 | -4.0% | x | -0.1% | x | x
Cc1ccc2[nH]c3c(NCc4ccco4)ncnc3c2c1 | 18.4µM* | -21.2 | 23.1µM* | -21.4% | -8.3%
CCc1ccc(CNC(=O)CCN2C(=O)COc3ccccc32)cc1 | u | x | 4.8% | x | x
Cc1cc(C)cc(-n2ccnc2SCC(=O)Nc2ccccc2F)c1 | 16.4µM* | x | 23.1µM* | x | x
CCn1c2ccc(C)cc2c2nnc(SCCN3CCOCC3)nc21 | 20.6µM* | -64.2* | u | u | -17.3%
COc1ccc([N+](=O)[O-])cc1N(CC(=O)N1CCCC1)S(C)(=O)=O | -6.1% | 2.8 | -2.4% | 17.5% | 3.5%
CCC(c1nnnn1-c1c(C)cccc1C)N1CCN(C/C=C/c2ccccc2)CC1 (centres undefined) | 7.31µM* | -20.5 | 6.51µM* | u | 18.4µM*
CC(=O)Nc1ccc(S(=O)(=O)c2ccnc3cc(Cl)ccc23)cc1 | 9.2µM* | -102.6* | 11.6µM* | u | u
COc1ccc(S(=O)(=O)N2CCOCC2)cc1NC(=O)c1cccc2c(=O)c(C)c(-c3ccccc3)oc12 | 5.17µM* | -27.8 | u | 0.7% | -2.4%
Cc1ccccc1OCC(O)COc1ccccc1C | 20.6µM* | -0.1 | u | -13.6% | u
CC(=O)Nc1cccc(NC(=O)c2ccc3c(c2)CCN3S(=O)(=O)c2ccccc2)c1 | u | u | u | -12.7% | -13.1%
CCOC(=O)C1CCNC(=O)C1=O (centres undefined) | 13.1% | 20.0 | 8.3% | 1.5% | 6.6%

Source: PubChem BioAssay (National Center for Advancing Translational Sciences (NCATS))
